Screen size: about 96,000 compounds; about 20,000 (21%) were called active.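 How the source made its calls: active means CYP2C19 inhibition above a set limit at 5 µM in the primary screen (cut at about 50% in these data); inactive means the rest.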 Only a sample is shown.
The compounds below were run against Cytochrome P450 2C19 (Homo sapiens) (UniProt P33261) (assay: blockers of cytochrome P450 2C19 activity – biochemical, luminescence, ADME assay, primary screen (AID 778;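 further: plate controls were negative control wells for no effect and 2.5 mM tranylcypromine positive control for full effect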)). Settings: CYP2C19 Supersomes, luciferin-H EGE luminescence, 30 min; at 5 µM; stronger effect = higher value.
Cytochrome P450 2C19 (Homo sapiens), sequence (P33261 whole entry, looked up): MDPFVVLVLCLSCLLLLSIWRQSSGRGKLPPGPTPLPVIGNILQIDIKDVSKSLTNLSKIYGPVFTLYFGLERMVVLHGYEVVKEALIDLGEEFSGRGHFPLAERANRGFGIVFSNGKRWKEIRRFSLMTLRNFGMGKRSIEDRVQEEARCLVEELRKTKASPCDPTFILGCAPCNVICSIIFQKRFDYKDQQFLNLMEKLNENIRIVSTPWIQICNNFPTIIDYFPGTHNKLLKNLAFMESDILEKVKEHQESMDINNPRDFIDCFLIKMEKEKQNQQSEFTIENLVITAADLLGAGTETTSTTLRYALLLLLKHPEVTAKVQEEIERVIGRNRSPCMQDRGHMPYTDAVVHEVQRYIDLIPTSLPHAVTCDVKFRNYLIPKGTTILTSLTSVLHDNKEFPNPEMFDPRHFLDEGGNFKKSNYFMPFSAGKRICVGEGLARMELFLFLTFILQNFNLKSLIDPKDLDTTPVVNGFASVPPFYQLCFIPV

inhibition, inactive:
CCOc1cc2[nH]c(=S)n(CCN3CCCCC3C)c(=O)c2cc1OCC (stereo not given) 2.3%
NC(=O)c1ccccc1NC(=O)c1ccccc1F -8.5%
COc1ccc2nc(N3CCCC(O)C3)c(C#N)cc2c1 (stereo not given) 42.8%
CNC(=O)c1csc(-c2ccccc2)n1 23.7%
COc1c(Cl)cc(C(=O)Nc2ccc(Cl)cn2)cc1Cl 3.2%
CCCCn1c(SCC(=O)NCC2CCCO2)nc2ccc(N3CCOCC3)cc2c1=O (stereo not given) 34.3%
COc1ccccc1OCCOc1ccc(/C=N/n2cnnc2)cc1 38.5%
CCCCN(C)C(=O)c1ccc2c(c1)N(CC)C(=O)c1ccccc1S2(=O)=O 22.5%
O=C(COc1ccc2c(C(F)(F)F)cc(=O)oc2c1)Nc1ccc2c(c1)OCCO2 -8.9%
CCOc1ccc(Nc2oc(Cc3ccccc3)nc2C#N)cc1 30.6%
C1=C(N2CCOCC2)/C(=C/c2nc3ccccc3[nH]2)CC1 20.6%
O=C(CNC(=O)Cc1ccccc1)NCC(=O)OCC(=O)c1ccccc1Cl 1.6%
CC1CCC(N2CC(=O)N(Cc3ccc4c(c3)OCO4)C(c3ccc(F)cc3)C2=O)CC1 (stereo not given) 20.3%
CC1(c2ccccc2Cl)NC(=O)N(CC(=O)NC(=O)NCc2ccco2)C1=O (stereo not given) 22.5%
O=C(O)c1cscn1 -12.7%
Cc1nc(NC(=O)CCC(=O)O)sc1C(=O)N(C)C -12.7%
c1ccc(CCN2CN=C(Nc3nc4ccccc4o3)NC2)cc1 29.5%
N#CC1=C(N)Oc2cc(O)ccc2C1C1CCCCC1 (stereo not given) 35.8%
C=CC[n+]1c(-c2ccc(C)cc2)csc1NNC(=O)Nc1ccccc1 18%
CC(=O)c1ccc2c(ccc3ccccc32)c1 35%
COCCn1c(SCc2nc3cc(OC)c(OC)cc3c(=O)[nH]2)nnc1-c1ccncc1 -13.4%
COc1ccc(/C=C(/NC(=O)c2ccc(C)cc2)c2nc3ccccc3[nH]2)cc1OC 35.6%
COc1cc(/C=N\NC(=O)C2C(=O)NCC2c2ccccc2)cc(OC)c1O (stereo not given) -8.6%
COc1ccc(C2C(C(C)=O)=C(O)C(=O)N2c2nccs2)cc1 (stereo not given) -17%
CC(N)C12CC3CC(CC(O)(C3)C1)C2 (stereo not given) 6.1%
CC(C)NC(=O)c1ccc(Sc2ccccc2)c([N+](=O)[O-])c1 36.8%
CCn1cc(C(=O)N2CCN(Cc3ccc4c(c3)OCO4)CC2)c2cc(OC)c(OC)cc2c1=O 29.5%
Cc1cc(C)c2c(n1)nn1c(-n3ccnc3)cc(C)nc21 4.7%
c1nnc2c3c4c(sc3ncn12)CCC4 1.2%
CCCc1nnc(NC(=O)c2cc(OC)cc(OC)c2)s1 32.5%
COc1cc2c(cc1OC)C(c1ccc(C)o1)CC(=O)N2 (stereo not given) -11%
CC/C(=N\O)C(C)(C)/[N+]([O-])=C/c1ccc(Br)cc1 5.2%
Cn1c(=O)n(C)c2cc(C(=O)Nc3ccc4c(c3)OCO4)ccc21 -13.9%
CCOC(=O)c1c(NC(=S)NC(=O)c2ccco2)sc2c1CCCC2 -3.4%
COc1ccccc1-n1cnc2cc(C(=O)NCC3CCCO3)ccc21 (stereo not given) 13.8%
CCOC(=O)N1CCC(NC(=O)c2cnn3ccccc23)CC1 5.9%
Cc1ccc(OCC(=O)Nc2ccc(-c3nc4ncccc4o3)cc2)cc1 3.2%
CCOC(=O)CCP(=O)(O)C(O)(c1ccccc1)c1ccccc1 -0.4%
COc1ccc(O)c(C=Nc2cc(C)on2)c1 1.5%
CCOC(=O)c1sc(NC(=O)C(CC)Sc2nccn2C)nc1C (stereo not given) 28%
CCN1C(=O)/C(=C\N2CCN(c3ccccc3)CC2)SC1=S 17.4%
CCOC(=O)C1CCCN(Cc2nc(N)nc(Nc3ccc(C)cc3)n2)C1 (stereo not given) 6.3%
Cc1ccc(CNC(=O)C2CCCN(S(C)(=O)=O)C2)cc1 (stereo not given) 26.6%
COc1ccc(C2=NOC3(CC(=O)N(c4ccc(C)cc4)C3=O)C2)cc1 (stereo not given) -13.3%
O=C1Nc2c(Br)cc(Br)cc2C1(O)N1CCOCC1 (stereo not given) 41.6%
Cc1ccsc1C(=O)OCC(=O)c1cc2ccccc2o1 44.1%
O=c1cc(O)nc(SCc2ccccc2Cl)[nH]1 1.2%
CCCCOCCCNC(=O)c1ccccc1OCC 48.3%
COc1ccc(CCn2c(NCCCN3CCOCC3)nc3c2c(=O)[nH]c(=O)n3C)cc1 25.2%
CCOC(=O)c1ccccc1NC(=O)CC1Nc2ccccc2NC1=O (stereo not given) 8.5%
CCCCn1c(CN2CCN(CCO)CC2)nc2ccccc21 20.4%
COC(=O)c1cnn2c(C(F)(F)F)cc(-c3ccco3)nc12 -9%
CCn1c(=N)n(CC(=O)c2cccc(OC)c2)c2ccccc21 -12.1%

inhibition, active:
Cc1ccc(SCCN2C(=O)NC(C)(C)C2=O)cc1 97.8%
O=C(Nc1ccc2c(c1)OCCO2)c1ccc(Cl)c(S(=O)(=O)N2CCCCC2)c1 96.4%
Cn1c(SCC(=O)Nc2cccc(NC(=O)c3cccs3)c2)nnc1-c1ccncc1 54%
CCCOc1ccccc1C1CC(=O)Nc2cc3c(cc21)OCO3 (stereo not given) 99.3%
CC(=O)N1CC2(C)CN(C(C)=O)CC(C)(C1)C2=O 79.3%
Cc1ccc(C(C(=O)NC2CCCCC2)N(C(=O)c2csnn2)C2CC2)o1 (stereo not given) 50%
CC(C(=O)Nc1ccc(F)c(F)c1F)N1CCCCCC1 (stereo not given) 64.6%
CS(=O)(=O)N(CC(O)Cn1c2ccccc2c2ccccc21)c1cccc2ccccc12 (stereo not given) 77%
CCOC(=O)c1c(C2CC2)csc1NC(=O)CSCc1c(C)noc1C 64%
O=C(Nc1cccnc1)c1noc2c1CCCCC2 64.2%
COc1ccc(Cl)cc1NC(=O)CN(C)C(=O)CNC(=O)C12CC3CC(CC(C3)C1)C2 67.9%
CC(c1ccco1)N(C(=O)c1ccc(S(=O)(=O)N2CCCCC2)cc1)c1ccccn1 (stereo not given) 59.1%
